According to PubChem BioAssay AID1259397 (Fisher Drug Discovery Resource Center, 2018):
“And” between values parts separate entries of the source, which are not always exact repeats. Equal values may be shown once. Hit rate of the full screen: of about 130,000 compounds, about 230 (0.18%) were called active. This is one part of a sample in which actives are shown more often than they occur.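 Rule for the calls: active = inhibition of cGAS enzyme activity at or above 60%; inactive = the rest.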 Some structures have more than one record in an assay (separate samples or runs), and their calls can disagree.

What follows are compounds tested against Cyclic GMP-AMP synthase (Mus musculus) (UniProt Q8C6L5) (assay: inhibitors of Mus musculus cyclic GMP-AMP synthase, initial high-throughput assay, cell-free, RapidFire MS (AID 1259397;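 note: enzyme stimulated by 45 bp dsDNA with ATP and GTP substrates; cGAMP share of summed cGAMP plus half ATP and half GTP signals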)). Details: recombinant mouse cGAS, cGAMP by RapidFire MS; at 12.5 µM; stronger effect = higher value.
Sequence of Cyclic GMP-AMP synthase (Mus musculus) (Q8C6L5 whole entry, looked up): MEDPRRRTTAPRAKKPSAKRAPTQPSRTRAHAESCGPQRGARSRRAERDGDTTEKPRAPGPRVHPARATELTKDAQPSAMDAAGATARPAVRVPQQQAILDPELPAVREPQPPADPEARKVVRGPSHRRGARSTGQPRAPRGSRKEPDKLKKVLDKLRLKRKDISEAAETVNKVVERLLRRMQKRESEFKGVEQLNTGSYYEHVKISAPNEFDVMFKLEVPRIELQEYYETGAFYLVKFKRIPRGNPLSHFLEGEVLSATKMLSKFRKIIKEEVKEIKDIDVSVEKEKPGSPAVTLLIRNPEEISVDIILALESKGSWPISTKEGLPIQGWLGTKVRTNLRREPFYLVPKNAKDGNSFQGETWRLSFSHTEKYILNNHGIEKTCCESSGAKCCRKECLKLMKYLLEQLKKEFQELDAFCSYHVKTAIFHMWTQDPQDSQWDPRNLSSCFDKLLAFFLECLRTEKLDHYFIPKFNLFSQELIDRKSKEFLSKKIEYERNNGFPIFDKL

SMILES	inhibition
COc1ccc(-n2c(C)nc3ccc(NC(=O)Nc4ccc(C)cc4C)cc3c2=O)cc1	-11.4% (inactive)
CC(C)Cc1ccc(C(=O)c2cccs2)cc1	2.67% (inactive)
Cn1nnnc1SCCNC(=O)c1ccc2oc(Cc3ccccc3)nc2c1	3.65% (inactive)
Oc1c(Cl)cc(Cl)c(Cl)c1Cc1c(O)c(Cl)cc(Cl)c1Cl	92.7% (active) and 36.7% (inactive)
CCn1ccc(C(=O)NCc2cccnc2Oc2ccc(C)nc2)n1	4.9% (inactive)
CCCN1C(=O)CCc2cc(NC(=O)COC)ccc21	-1.31% (inactive)
CCN(CC)C(=O)N1CCCC(C(=O)Nc2ccc(S(=O)(=O)C(F)F)cc2)C1 (stereo not given)	6.42% (inactive)
CN1CCN(c2ccc(NC(=O)c3cccs3)c(C(F)(F)F)c2)CC1	-17.2% (inactive)
Cc1cc2nc3c(=O)[nH]c(=O)nc-3n(C[C@H](O)[C@H](O)[C@H](O)CO)c2cc1C	87.9% (active)
Cc1noc(C)c1C(=O)N1CCC1(C)C(=O)NS(=O)(=O)c1ccc(C#N)cc1 (stereo not given)	-9.56% (inactive)
Cc1nc2c(cnn2C(C)C)c(C)c1CCC(=O)NC1CCCC1	-7.8% (inactive)
Cc1nn(C)c(C)c1C(=O)N(C)Cc1ccc(Cl)cc1	-0.861% (inactive)
FC(F)C(F)(F)C(F)(F)C(F)(F)CNCc1ccco1	6.11% (inactive)
CCCn1c(=O)n(C)c(=O)c2c(SCC(=O)C(C#N)=C(C)N)nc(CC(C)C)nc21	-1.38% (inactive)
Cc1ccc(NC(=O)CN2CCCN(c3ccc(C(F)(F)F)cn3)CC2)cc1	-2.92% (inactive)
COc1ccc(NC(C)=O)cc1S(=O)(=O)Oc1ccc2c(c1)CCC2	-14.7% (inactive)
C=CCSc1nc2ccccc2n1CCO	-7.69% (inactive)
O=C1NC(=S)SC1=Cc1ccccc1F	62.6% (active)
COc1ccccc1-c1n[nH]c(=S)n1-c1ccc(C)cc1	-2.19% (inactive)
Cc1cc(CN2CCN3C(=O)CNC(=O)C3C2)ccc1N1CCCC1 (stereo not given)	-4.4% (inactive)
CN=c1scc(-c2ccc(Br)cc2)n1N=Cc1cc(OC)c(OC)c(OC)c1	-11.7% (inactive)
COc1cc(NC(=O)[C@@H](C)N2Cc3ccc(NCC(C)C)nc3C2=O)cc(OC)c1	7.27% (inactive)
CC1CN(Cc2ccccc2F)CCO1 (stereo not given)	-0.301% (inactive)
CN(C)CCNc1cc(-c2n[nH]c(C(F)(F)F)n2)c2cc[nH]c2n1	-6.32% (inactive)
CC(C)C1CN(C(=O)CCn2cncn2)CCCN1Cc1ccc(F)cc1 (stereo not given)	-18% (inactive)
C=CCN(CC=C)C(=O)CSc1nc2scc(-c3ccc(F)cc3)c2c(=O)n1C	11.1% (inactive)
CC(C(=O)N1CCCC1)N1CCOC(CN(C)C)C1 (stereo not given)	-1.48% (inactive)
Cc1ccc(-c2nc(CCNC(=O)c3cccc(C)c3)cs2)cc1	5.19% (inactive)

SMILES	inhibition
Cc1c(C(=O)NCc2cccs2)sc(=O)n1Cc1ccccc1C(F)(F)F	-4.53% (inactive)
CC(C)CCN(CCC#N)Cc1ncc(Cl)n1C	-8.32% (inactive)
CC(C)(C)SCCNC(=O)CN(c1ccc(Cl)cc1Cl)S(=O)(=O)c1ccccc1	-1.39% (inactive)
COc1cc(C=C2SC(=S)NC2=O)cc(Br)c1O	12% (inactive)
Cc1cc(C)c(S(=O)(=O)Nc2ccc(-c3cn4ccc(C)nc4n3)cc2)c(C)c1	-25.3% (inactive)
N#CC(Cc1ccccc1)NC(=O)/C=C/c1ccccc1Br (stereo not given)	8.15% (inactive)
C=Cc1c(C)c2[n-]c1=Cc1[n-]c(c(CC)c1C)C=c1[n-]c3c(c1C)C(O)=C(C(=O)O)C=3c1[n-]c(c(C)c1CCC(=O)O)C=2.[Cu]	97.2% (active) and -3.92% (inactive)
CCNC(=O)c1cc(Cl)ccc1NS(=O)(=O)c1cn[nH]c1	-6.14% (inactive)
CN(C)/C=C(\C(=O)c1ccc(Cl)c(Cl)c1)c1nnnn1-c1ccccc1	-2.94% (inactive)
COc1cc(C)c(CN2CCN(C(=O)C3=COCCO3)CC2)cc1OC	0.561% (inactive)
CCCCOC1CC(N(C)Cc2ccc(S(=O)(=O)N(C)C)o2)C1(C)C (stereo not given)	-31.6% (inactive)
CN(C)c1ccc(N2CC(=O)C(c3nc(-c4cccc(Cl)c4)cs3)C2=N)cc1 (stereo not given)	-4.69% (inactive)
CCc1ccc2oc3c(c(=O)c2c1)C(c1cccc([N+](=O)[O-])c1)N(c1cc(C)on1)C3=O (stereo not given)	-10.5% (inactive)
NC(=O)c1cc(NC(=O)N2CCCCCC2c2ccco2)ccc1F (stereo not given)	-5.95% (inactive)
O=C(C=Cc1ccsc1)N1CCN(S(=O)(=O)c2cc(F)ccc2F)CC1	-8.87% (inactive)
CS(=O)(=O)c1ccc(CN2CCN3C(C(=O)N4CCOCC4)=COC3=NC2=O)cc1	62.5% (active)
N#Cc1ccc(C2=CSC3=NS(=O)(=O)CCN23)cc1	-8.31% (inactive)
Cc1ccc(NC(=O)Cc2nc(-c3ccc4c(c3)CCO4)cs2)c(C)c1	4.73% (inactive)
CN1CCN2CCN(C(=O)c3cccc(N4CCNC4=O)c3)CC2C1=O (stereo not given)	-13.8% (inactive)
COc1ccc(-c2csc(=Nc3cc(OC)cc(OC)c3)n2NC(=O)C(C)Oc2ccc(Cl)cc2C)cc1 (stereo not given)	1.02% (inactive)
O=C(CSc1nnc(-c2ccco2)o1)NC1CC1	-7.76% (inactive)
CCCOc1ccc(C(=O)NNC(=O)c2ccc[nH]c2=O)cc1	2.97% (inactive)
Cc1ccc(OCc2nc(C(=O)NC3CC(C)(C)NC(C)(C)C3)cs2)cc1	-17.3% (inactive)
Cc1ccc(C)c(CNc2cccc(C(=O)N3CCC(O)CC3)c2)c1	-8.84% (inactive)
O=C(O)CCCc1ccccc1	0.216% (inactive) and -7.46% (inactive) and -8.15% (inactive)
O=C(CCSCc1ccccn1)NCc1ccc(Br)s1	7.74% (inactive)
CCc1ccc(NC(=O)C(C)n2cc(C(F)(F)F)ccc2=O)cc1 (stereo not given)	-4.23% (inactive)
